This is a sample that favours compounds with a hit; in the whole collection about 3.7% have one here.
A549 viability – kills or reduces viability of A549 cells in Nrf2 counter-screen; A549 ARE-Fluc cells, CellTiter-Fluor viability, 18-24 h; Potency, µM (doses to about 46 µM), hits mostly inhibitors; 0.16% of 390,000 active
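A549 ARE_Fluc cells in 5% FBS OPTI-MEM were exposed to compounds in concentration-response for 18-24 h at 37 deg C. Viability was read by CellTiter-Fluor fluorescence (Ex 405/Em 525) after 30 min, before the luciferase read.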
ELG1 repair inh – ELG1-dependent DNA repair inhibition | AID 504467 | Potency, µM (series often up to 46.1 µM), actives largely listed as inhibitors | 2.3% of 330,000 active | HEK293T ELG1-luciferase reporter, luminescence, 16 h; DNA damage induced by 5-fluorouridine; also: nearly all actives have a fitted effect of over 55% in size
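In this reporter screen, reduction of luminescence relative to DMSO vehicle indicated activity. Compounds and 5-fluorouridine were added together to 2,000 cells per well, incubated for 16 hr at 37 °C, then developed with ONE-Glo.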
Nrf2 activator – Nrf2 pathway activation. Potency, µM (titrated, usually from 46.1 µM), most hits filed as activators. AID 624171. AREc32 ARE-luciferase reporter (MCF7-derived line), luminescence, 24 h. 0.31% of 410,000 active; also: nearly all actives have a fitted effect of over 65% in size
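AREc32 cells carrying an ARE-driven firefly luciferase reporter were seeded at 1000 cells/well in OPTI-MEM with 5% FBS, then exposed to compound for 24 hr at 37 deg C. Luminescence was read with Steady-Glo after 30 min at RT.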
Nrf2 block – Nrf2 pathway inhibition. A549 ARE-Fluc reporter, luciferase luminescence, 18-24 h. Potency, µM (titrated, usually from 46 µM), usual class: inhibitors. 2.1% of 360,000 active; also: nearly all actives have a fitted effect of over 60% in size
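Nrf2 activity is the BugLite luminescence, read 15 min after reagent at room temperature, following CellTiter-Fluor cytotoxicity readout (30 min, 37C). Compound titrations were applied for 18-24 h to 5000 A549 ARE_Fluc cells/well in 5% FBS OPTI-MEM.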
Each line names hits and unclear results; the compound was inactive in the other large screens. Calls follow the shape of the dose curve; as a rule, active = well fitted curve in the direction sought with a large enough effect; inconclusive = small, poorly fitted or top-dose-only effect, or another doubt; inactive = no such curve, though single readings can be large; an effect the other way counts as inactive or inconclusive.

CSc1ncc(C(=O)NCc2cccc(C)c2)c(-c2ccccc2)n1	none (no result: ELG1 repair inh)
CC(=O)c1ccc(OCC(O)CN2CCN(S(=O)(=O)c3c(C)c(C)cc(C)c3C)CC2)cc1 (stereo not drawn)	A549 viability inconclusive, ELG1 repair inh inconclusive, Nrf2 block 25.9µM
COc1ccc(CN(C2CC2)S(=O)(=O)c2ccccc2Br)cc1	ELG1 repair inh inconclusive, Nrf2 block 16µM
Cc1ccc(NC(=O)C2CCN(S(=O)(=O)c3ccc4c(c3)CC(C)N4C(=O)C3CCC3)CC2)nc1 (stereo not drawn)	ELG1 repair inh inconclusive, Nrf2 block inconclusive
COc1ccccc1NC(=O)C1CCCN(c2ncnc3c2nc2n3CCCCC2)C1 (stereo not drawn)	ELG1 repair inh 21µM, Nrf2 block inconclusive
CCSc1nnc(NC(=O)c2cccc(OCc3c(C)noc3C)c2)s1	ELG1 repair inh inconclusive, Nrf2 block inconclusive
CC(=O)OCC(=O)[C@@]1(O)CC[C@H]2[C@@H]3CCC4=CC(=O)C=C[C@]4(C)[C@@]3(F)[C@@H](O)C[C@@]21C	Nrf2 block 0.029µM
Cc1cc(S(=O)(=O)NC2CCCCC2)ccc1-n1cnnn1	Nrf2 block 11.6µM
O=C(CNC(=O)c1ccccc1)N[C@H](C(=O)Nc1cc(C(F)(F)F)ccc1Cl)c1ccccc1	none (no result: ELG1 repair inh, Nrf2 activator)
Cc1ccccc1NC(=O)c1ccc(N/N=C/c2ccccc2O)c([N+](=O)[O-])c1	none
O=C(c1ccccc1O)N(Cc1ccco1)Cc1cccs1	Nrf2 block inconclusive (no result: ELG1 repair inh, Nrf2 activator)
O=C(c1ccc(Cl)cc1)N(Cc1ccco1)Cc1ccco1	none (no result: ELG1 repair inh)
CCCC(=O)NC(c1ccc(OC)cc1)c1ccc2cccnc2c1O (stereo not drawn)	A549 viability inconclusive, ELG1 repair inh inconclusive, Nrf2 block inconclusive
Cn1c(CCn2ccccc2=O)nc2cc(NC(=O)COc3ccccc3)ccc21	ELG1 repair inh inconclusive
Cc1[nH]nc2c1C(c1ccc(-c3ccc(Cl)cc3)o1)C(C#N)=C(N)O2 (stereo not drawn)	ELG1 repair inh inconclusive, Nrf2 activator 15.8µM
CCOC(=O)c1cnc(SC)nc1Oc1cccc(NS(=O)(=O)c2ccc(Cl)cc2)c1	ELG1 repair inh 23µM
O=C(NC(c1ccccc1)c1ccccc1)c1ccc(Br)o1	A549 viability inconclusive
NC(=S)N/N=C\c1ccccc1OCc1ccccc1	none
CC(NC(=O)CNC(=O)c1ccc2c(c1)OCO2)c1ccc(S(N)(=O)=O)cc1 (stereo not drawn)	none
Cc1cccc(-c2ccc3ncnc(NCc4cccs4)c3c2)c1	ELG1 repair inh inconclusive, Nrf2 block 20.6µM
O=C(CN1CCN(Cc2cccc(F)c2)CC1)Nc1ccccc1F	none
COc1ccc2cc(CN(CC3CCCO3)C(=O)Nc3ccccc3)c(=O)[nH]c2c1 (stereo not drawn)	ELG1 repair inh 18µM
O=C1C(=O)C(c2ccc(O)cc2O)Oc2cc(O)cc(O)c21 (stereo not drawn)	none (no result: ELG1 repair inh, Nrf2 activator)
Fc1cnc(N/N=C/c2ccc(-c3ccc(Br)cc3)o2)nc1N1CCOCC1	ELG1 repair inh 11.6µM
O=C(Nc1ccc(Br)cc1F)c1cc(S(=O)(=O)NC2CCCCC2)ccc1F	none (no result: ELG1 repair inh, Nrf2 block)
S=C(Nc1ccc(Cl)cc1Cl)Nn1cnnc1	none
Cc1nn(C)cc1CNC(=O)/C=C/c1cnn(C)c1	none
c1nc(N2CCOCC2)c2c3c(sc2n1)CCCC3	ELG1 repair inh inconclusive
O=C(CCC(=O)Nc1ccc(Br)cc1)N/N=C/c1cc([N+](=O)[O-])ccc1O	ELG1 repair inh 9.2µM
O=C(Nc1ccccc1N1CCN(C(=O)c2ccccc2)CC1)c1ccccc1Cl	ELG1 repair inh inconclusive
CCOc1ccc2nc(NC(=O)C3CCCN(S(=O)(=O)c4cccc5nonc45)C3)sc2c1 (stereo not drawn)	ELG1 repair inh 23µM, Nrf2 block inconclusive
Cc1ccc(Cl)cc1NC(=S)NCCCSC1CCCCC1	A549 viability inconclusive, Nrf2 block 26µM
c1csc(-c2cn3ccc4ccccc4c3n2)c1	ELG1 repair inh 16µM, Nrf2 block inconclusive
Cn1c(O)c(N=NC(=O)c2cccc(S(=O)(=O)N3CCCCC3)c2)c2ccccc21	ELG1 repair inh 18µM, Nrf2 block inconclusive
O=[N+]([O-])C(/C=C(\Cl)[N+](=O)[O-])=C(N1CCCCC1)N1CCCCC1	A549 viability 23.1µM
CSc1sc(C(=O)N2CCCCC2)c(-c2cccs2)c1C#N	ELG1 repair inh inconclusive
NCCCn1c(C(=O)c2cc(Cl)c(N)c(Cl)c2)c2ccc([N+](=O)[O-])cc2[n+]1[O-]	A549 viability 18.4µM, ELG1 repair inh inconclusive, Nrf2 activator inconclusive
COC(=O)c1ccc2nc(C3CCCCC3)c(Cc3ccccc3)n2c1	none (no result: A549 viability, ELG1 repair inh, Nrf2 block)
CCn1nc(C)cc1C(=O)Sc1cccc(Br)c1	none
O=C(NCCc1nc2ccccc2[nH]1)c1cccc(Br)c1	Nrf2 block 26µM
Cc1ccnc(NC(=O)C2CCN(S(=O)(=O)c3ccc4c(c3)CC(C)N4C(=O)C3CCC3)CC2)c1 (stereo not drawn)	ELG1 repair inh 9.2µM, Nrf2 block inconclusive
CC(=O)c1c(C)[nH]c(C(=O)C(C)Sc2nnc(NC3CC3)s2)c1C (stereo not drawn)	Nrf2 block 16µM
CC(=O)Oc1ccc(N2C(=O)c3cccc4c([N+](=O)[O-])ccc(c34)C2=O)cc1	ELG1 repair inh 18µM, Nrf2 block inconclusive
COc1cccc(-c2nnc3sc(C4CCCCC4)nn23)c1	ELG1 repair inh 4.6µM, Nrf2 block inconclusive
Cc1ccc(/C=C/C(=O)OCC(=O)N2CC(=O)Nc3ccccc32)o1	Nrf2 block inconclusive
CCc1ccccc1N(CC)C(=O)C1CCN(c2ncnc3c2nc2n3CCCCC2)CC1	ELG1 repair inh 15µM
CC(=O)N(C1=C(Cl)C(=O)c2ccccc2C1=O)C1CCCCC1	ELG1 repair inh 16.4µM, Nrf2 block inconclusive
O=c1c2ccccc2nc(N/N=C/c2c(O)ccc3ccccc23)n1O	A549 viability inconclusive, ELG1 repair inh inconclusive, Nrf2 block 6.51µM
COc1ccc(CN(C)C(=O)CCC(=O)N2CCN(S(=O)(=O)c3ccc(Cl)cc3)CC2)c(OC)c1	Nrf2 block 12µM (no result: ELG1 repair inh)
Cc1ccc(-c2cc(C(=O)NCCc3ccccc3)c3c(-c4ccc(C)cc4)[nH]nc3n2)cc1	A549 viability inconclusive, Nrf2 block inconclusive (no result: ELG1 repair inh)
Cn1nc(C(F)(F)F)c(-c2cccc(C(F)(F)F)c2)c1NC(=O)CSCC(=O)O	none
CCOC(=O)N1CCN(C(=O)CSCc2ccc(Br)cc2)CC1	none
Cc1ccccc1C(=O)NC(=S)Nc1ccc(S(=O)(=O)N2CCOCC2)cc1	Nrf2 block 13µM
